Results reported in PMC7862700, “An all-to-all approach to the identification of sequence-specific readers for epigenetic DNA modifications on cytosine”.

Legend:
Assay in all cases: DAPPL (digital affinity profiling via proximity ligation, sequencing); 10 mM Tris-HCl pH 7.5, 50 mM NaCl, 1 mM DTT, 4% glycerol, room temperature, 30 min; GST-TFs on glutathione beads, 16-mer random dsDNA library, 0.1% formaldehyde crosslink after washing; high values mean tight binding
Details in all cases: protein: recombinant; tags: N-terminal GST; dsDNA, one strand shown
FLI1 = target: T1, FLI1 (Homo sapiens, UniProt Q01543 1-452)
T1 sequence: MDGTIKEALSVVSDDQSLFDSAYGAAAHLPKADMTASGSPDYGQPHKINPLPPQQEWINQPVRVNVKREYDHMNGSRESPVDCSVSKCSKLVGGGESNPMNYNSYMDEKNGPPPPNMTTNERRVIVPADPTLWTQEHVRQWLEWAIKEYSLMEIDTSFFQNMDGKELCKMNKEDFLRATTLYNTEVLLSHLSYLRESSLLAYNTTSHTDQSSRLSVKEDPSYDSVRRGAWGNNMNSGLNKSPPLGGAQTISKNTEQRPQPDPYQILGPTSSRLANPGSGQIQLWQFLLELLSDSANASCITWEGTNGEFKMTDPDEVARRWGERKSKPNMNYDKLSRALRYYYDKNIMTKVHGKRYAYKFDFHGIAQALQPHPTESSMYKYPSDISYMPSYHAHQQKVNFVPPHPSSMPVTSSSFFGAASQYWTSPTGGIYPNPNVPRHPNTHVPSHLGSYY
Procedure, shortened: (§1)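 After expression in yeast as GST fusions, human transcription factors were bound to glutathione beads, DNA-barcoded and mixed with a tag-only sample. The pools were incubated with 200 nmole of a 16-mer random double-stranded DNA library in Tris/NaCl/DTT/glycerol buffer (30 min, room temperature), washed and crosslinked with 0.1% formaldehyde. Proximity ligation with BsaI/T4 ligase ran for 1 h at 37 °C, before PCR amplification and sequencing on an Illumina NextSeq500. Binding signal is a hexamer's read frequency for a factor divided by its frequency for the tag-only sample.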

ELK1 = target: T2, ELK1 (Homo sapiens, UniProt P19419 1-428)
T2 sequence: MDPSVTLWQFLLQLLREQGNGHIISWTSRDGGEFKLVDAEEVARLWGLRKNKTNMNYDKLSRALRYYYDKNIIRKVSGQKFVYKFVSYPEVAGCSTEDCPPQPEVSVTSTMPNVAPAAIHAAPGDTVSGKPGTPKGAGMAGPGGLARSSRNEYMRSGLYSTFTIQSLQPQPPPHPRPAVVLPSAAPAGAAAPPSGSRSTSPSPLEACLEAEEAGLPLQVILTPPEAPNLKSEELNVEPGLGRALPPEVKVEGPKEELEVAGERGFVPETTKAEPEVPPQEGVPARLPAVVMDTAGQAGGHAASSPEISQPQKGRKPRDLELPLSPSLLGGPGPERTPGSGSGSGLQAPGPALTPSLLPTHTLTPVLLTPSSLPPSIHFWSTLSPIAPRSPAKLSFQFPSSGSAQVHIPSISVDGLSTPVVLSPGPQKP
Procedure, shortened: as §1

GABPA = target: T3, GABPA (Homo sapiens, UniProt Q06546 1-454)
T3 sequence: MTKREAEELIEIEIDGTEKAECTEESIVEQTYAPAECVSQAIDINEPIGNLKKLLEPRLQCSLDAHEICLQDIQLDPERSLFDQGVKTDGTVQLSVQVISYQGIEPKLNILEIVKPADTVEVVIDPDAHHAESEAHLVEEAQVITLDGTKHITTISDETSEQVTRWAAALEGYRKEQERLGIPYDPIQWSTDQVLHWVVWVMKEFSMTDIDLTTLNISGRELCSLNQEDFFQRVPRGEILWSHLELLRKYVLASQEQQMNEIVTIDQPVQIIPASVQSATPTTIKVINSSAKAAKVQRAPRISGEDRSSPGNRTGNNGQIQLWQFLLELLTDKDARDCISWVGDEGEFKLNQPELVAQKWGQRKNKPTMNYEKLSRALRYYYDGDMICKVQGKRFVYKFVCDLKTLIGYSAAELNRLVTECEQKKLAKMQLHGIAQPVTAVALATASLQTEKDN
Procedure, shortened: as §1

ERG = target: T4, ERG (Homo sapiens, UniProt P11308 1-479)
T4 sequence: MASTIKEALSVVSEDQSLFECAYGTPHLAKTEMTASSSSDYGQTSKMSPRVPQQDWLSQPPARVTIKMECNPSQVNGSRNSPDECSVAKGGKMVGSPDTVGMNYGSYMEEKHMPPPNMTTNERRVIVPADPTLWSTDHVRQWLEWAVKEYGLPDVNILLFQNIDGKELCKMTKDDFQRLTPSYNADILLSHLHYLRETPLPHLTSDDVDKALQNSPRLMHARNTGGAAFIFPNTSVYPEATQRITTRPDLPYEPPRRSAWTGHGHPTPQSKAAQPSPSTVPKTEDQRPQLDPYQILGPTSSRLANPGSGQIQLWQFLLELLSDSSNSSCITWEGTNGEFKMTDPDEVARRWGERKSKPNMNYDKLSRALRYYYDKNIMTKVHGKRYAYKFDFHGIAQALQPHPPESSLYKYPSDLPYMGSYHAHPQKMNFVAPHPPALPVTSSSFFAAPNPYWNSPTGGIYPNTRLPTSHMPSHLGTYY
Procedure, shortened: as §1

ELF1 = ELF1 (Homo sapiens, UniProt P32519 1-619)
Procedure, shortened: as §1

EHF = target: T5, EHF (Homo sapiens, UniProt Q9NZC4 1-300)
T5 sequence: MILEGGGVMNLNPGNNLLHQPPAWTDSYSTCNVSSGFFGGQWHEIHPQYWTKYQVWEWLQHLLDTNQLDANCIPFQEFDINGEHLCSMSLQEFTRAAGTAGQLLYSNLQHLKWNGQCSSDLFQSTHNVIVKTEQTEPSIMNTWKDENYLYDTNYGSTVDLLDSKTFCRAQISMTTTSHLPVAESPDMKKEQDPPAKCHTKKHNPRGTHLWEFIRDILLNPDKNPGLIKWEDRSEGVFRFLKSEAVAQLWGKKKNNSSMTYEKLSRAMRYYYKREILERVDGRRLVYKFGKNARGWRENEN
Procedure, shortened: as §1

SPI1 = SPI1 (Homo sapiens, UniProt P17947 1-270)
Procedure, shortened: as §1

SPIB = SPIB (Homo sapiens, UniProt Q01892 1-262)
Procedure, shortened: as §1

ELK3 = target: T6, ELK3 (Homo sapiens, UniProt P41970 1-407)
T6 sequence: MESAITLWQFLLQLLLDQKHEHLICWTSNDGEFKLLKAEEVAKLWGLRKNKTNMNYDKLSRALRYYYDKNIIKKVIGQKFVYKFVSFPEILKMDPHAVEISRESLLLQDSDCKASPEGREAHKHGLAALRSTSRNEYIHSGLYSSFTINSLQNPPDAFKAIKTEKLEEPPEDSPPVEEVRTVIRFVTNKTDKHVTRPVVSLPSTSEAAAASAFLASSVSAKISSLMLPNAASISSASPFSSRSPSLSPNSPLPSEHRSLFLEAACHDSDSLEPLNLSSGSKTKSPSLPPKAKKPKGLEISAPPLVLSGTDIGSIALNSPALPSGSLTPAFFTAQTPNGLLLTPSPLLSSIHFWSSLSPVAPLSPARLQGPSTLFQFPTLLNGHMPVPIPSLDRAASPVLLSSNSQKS
Procedure, shortened: as §1

ETV5 = ETV5 (Homo sapiens, UniProt P41161 1-510)
Procedure, shortened: as §1

SPIC = target: T7, SPIC (Homo sapiens, UniProt Q8N5J4 1-248)
T7 sequence: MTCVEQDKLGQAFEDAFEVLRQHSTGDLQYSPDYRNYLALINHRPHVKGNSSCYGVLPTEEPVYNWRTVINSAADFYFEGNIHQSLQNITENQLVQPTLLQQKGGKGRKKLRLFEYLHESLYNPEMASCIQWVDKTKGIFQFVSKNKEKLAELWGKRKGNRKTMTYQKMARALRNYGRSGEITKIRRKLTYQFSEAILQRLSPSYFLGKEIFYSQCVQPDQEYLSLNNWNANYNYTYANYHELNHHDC
Procedure, shortened: as §1

ELF4 = ELF4 (Homo sapiens, UniProt Q99607 1-663)
Procedure, shortened: as §1

ETV1 = ETV1 (Homo sapiens, UniProt P50549 1-477)
Procedure, shortened: as §1

ETS2 = target: T8, ETS2 (Homo sapiens, UniProt P15036 1-469)
T8 sequence: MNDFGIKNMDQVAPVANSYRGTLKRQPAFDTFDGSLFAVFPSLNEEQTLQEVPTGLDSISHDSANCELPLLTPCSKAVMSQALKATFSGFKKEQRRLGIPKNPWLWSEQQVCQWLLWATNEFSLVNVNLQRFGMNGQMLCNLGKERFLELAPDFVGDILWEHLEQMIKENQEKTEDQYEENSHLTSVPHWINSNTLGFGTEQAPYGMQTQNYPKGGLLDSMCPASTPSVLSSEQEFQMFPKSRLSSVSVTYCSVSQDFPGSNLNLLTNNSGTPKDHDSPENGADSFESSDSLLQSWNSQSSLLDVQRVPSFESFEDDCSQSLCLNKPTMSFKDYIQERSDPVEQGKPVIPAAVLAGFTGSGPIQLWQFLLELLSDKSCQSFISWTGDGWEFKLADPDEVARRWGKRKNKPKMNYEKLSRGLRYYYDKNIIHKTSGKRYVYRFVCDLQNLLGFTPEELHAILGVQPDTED
Procedure, shortened: as §1

SPDEF = target: T9, SPDEF (Homo sapiens, UniProt O95238 1-335)
T9 sequence: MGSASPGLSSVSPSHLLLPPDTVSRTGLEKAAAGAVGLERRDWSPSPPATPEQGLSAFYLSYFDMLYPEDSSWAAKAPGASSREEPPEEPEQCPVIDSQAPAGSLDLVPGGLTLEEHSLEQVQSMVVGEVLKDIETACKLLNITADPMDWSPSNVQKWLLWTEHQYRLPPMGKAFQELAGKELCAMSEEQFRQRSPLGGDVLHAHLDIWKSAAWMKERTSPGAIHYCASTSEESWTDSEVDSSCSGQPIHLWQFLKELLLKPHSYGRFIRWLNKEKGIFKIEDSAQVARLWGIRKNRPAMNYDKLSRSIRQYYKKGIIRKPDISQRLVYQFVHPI
Procedure, shortened: as §1

ETV3 = target: T10, ETV3 (Homo sapiens, UniProt P41162-2 1-143)
T10 sequence: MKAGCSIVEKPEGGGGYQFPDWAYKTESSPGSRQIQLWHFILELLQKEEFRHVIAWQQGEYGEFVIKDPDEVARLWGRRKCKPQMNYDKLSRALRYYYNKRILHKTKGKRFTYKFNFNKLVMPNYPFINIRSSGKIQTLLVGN
Procedure, shortened: as §1

ETV6 = ETV6 (Homo sapiens, UniProt P41212 1-452)
Procedure, shortened: as §1

Chain of SPIB (Q01892 whole entry): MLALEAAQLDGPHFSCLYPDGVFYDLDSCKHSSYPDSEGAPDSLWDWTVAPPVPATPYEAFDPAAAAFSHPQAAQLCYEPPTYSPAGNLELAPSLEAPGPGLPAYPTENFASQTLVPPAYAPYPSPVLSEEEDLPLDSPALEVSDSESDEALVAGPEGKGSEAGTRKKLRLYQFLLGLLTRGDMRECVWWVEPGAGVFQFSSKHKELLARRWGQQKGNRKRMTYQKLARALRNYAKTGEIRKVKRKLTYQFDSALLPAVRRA
Chain of ETV1 (P50549 whole entry): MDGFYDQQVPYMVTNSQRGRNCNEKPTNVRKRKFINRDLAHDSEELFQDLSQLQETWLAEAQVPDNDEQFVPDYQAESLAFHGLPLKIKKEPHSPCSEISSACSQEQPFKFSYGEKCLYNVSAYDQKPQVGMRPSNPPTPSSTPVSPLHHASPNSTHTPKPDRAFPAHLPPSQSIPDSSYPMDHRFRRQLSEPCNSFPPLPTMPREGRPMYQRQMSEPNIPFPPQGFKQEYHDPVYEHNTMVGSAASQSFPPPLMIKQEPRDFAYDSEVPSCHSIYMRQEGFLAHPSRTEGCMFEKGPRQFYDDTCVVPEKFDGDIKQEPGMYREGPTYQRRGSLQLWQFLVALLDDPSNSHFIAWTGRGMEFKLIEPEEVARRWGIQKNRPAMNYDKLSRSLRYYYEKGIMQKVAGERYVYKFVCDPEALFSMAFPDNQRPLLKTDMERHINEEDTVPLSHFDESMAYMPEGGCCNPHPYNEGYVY
Chain of ELF1 (P32519 whole entry): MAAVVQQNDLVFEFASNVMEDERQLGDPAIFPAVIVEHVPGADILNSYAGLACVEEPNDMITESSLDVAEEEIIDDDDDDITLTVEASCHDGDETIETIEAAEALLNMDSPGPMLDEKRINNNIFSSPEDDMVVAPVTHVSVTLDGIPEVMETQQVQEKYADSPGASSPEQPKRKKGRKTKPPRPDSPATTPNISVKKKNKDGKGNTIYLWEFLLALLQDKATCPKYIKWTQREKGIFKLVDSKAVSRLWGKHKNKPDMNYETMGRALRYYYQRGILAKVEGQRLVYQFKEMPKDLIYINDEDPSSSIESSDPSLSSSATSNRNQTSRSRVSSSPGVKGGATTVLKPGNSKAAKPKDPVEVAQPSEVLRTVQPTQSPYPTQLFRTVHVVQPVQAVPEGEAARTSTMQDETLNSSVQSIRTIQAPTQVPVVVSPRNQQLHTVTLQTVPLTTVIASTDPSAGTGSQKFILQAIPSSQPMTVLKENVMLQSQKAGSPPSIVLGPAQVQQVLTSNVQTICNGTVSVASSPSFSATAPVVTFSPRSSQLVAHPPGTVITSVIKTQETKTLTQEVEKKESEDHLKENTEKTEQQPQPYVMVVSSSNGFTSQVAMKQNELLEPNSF
Chain of ELF4 (Q99607 whole entry): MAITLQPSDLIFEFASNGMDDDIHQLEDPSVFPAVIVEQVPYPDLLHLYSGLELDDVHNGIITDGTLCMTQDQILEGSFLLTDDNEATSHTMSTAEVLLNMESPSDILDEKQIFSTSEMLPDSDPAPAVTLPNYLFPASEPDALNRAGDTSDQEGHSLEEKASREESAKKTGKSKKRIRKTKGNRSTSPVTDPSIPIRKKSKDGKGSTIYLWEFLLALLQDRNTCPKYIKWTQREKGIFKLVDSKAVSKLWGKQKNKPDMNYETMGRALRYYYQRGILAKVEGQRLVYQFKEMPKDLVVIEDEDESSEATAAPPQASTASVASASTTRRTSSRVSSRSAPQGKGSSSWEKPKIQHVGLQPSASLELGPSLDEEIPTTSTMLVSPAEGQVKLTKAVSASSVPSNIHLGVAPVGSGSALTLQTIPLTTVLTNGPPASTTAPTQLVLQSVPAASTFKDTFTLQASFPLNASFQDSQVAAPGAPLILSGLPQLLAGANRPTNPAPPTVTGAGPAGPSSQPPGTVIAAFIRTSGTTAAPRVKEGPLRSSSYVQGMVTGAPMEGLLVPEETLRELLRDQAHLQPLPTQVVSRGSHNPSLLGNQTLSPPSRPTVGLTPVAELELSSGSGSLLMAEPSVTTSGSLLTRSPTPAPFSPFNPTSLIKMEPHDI
Chain of ETV6 (P41212 whole entry): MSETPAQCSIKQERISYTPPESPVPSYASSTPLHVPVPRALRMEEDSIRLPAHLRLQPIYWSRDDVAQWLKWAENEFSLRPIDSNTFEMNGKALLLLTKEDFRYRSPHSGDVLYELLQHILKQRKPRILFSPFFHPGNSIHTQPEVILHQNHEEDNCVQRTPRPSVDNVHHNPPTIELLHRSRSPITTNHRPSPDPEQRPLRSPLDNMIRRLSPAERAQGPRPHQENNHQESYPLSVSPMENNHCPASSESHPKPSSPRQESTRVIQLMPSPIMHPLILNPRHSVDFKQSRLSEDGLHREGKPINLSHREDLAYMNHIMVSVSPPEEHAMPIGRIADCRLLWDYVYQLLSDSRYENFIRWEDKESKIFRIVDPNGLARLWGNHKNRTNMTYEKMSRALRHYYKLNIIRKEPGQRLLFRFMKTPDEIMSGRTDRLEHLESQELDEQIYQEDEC
Chain of ETV5 (P41161 whole entry): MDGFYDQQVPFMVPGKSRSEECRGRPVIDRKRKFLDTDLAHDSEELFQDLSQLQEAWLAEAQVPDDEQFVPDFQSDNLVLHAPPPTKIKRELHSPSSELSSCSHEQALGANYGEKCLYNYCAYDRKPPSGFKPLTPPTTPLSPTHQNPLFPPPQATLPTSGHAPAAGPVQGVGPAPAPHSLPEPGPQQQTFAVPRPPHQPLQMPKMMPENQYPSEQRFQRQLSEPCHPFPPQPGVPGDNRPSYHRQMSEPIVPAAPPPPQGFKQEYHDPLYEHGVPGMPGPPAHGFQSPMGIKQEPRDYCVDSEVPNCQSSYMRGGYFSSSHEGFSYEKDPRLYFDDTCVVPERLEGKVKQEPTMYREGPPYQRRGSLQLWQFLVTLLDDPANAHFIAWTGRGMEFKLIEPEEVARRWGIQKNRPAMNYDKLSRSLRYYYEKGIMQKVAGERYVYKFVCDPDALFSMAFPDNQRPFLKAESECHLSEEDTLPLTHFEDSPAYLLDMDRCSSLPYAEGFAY

## AGTGTC
FLI1
  binding signal: 1.01 fold enrichment (6-mer frequency, TF over GST control)
ELK1
  binding signal: 1.07 fold enrichment (6-mer frequency, TF over GST control)
GABPA
  binding signal: 1.07 fold enrichment (6-mer frequency, TF over GST control)
ERG
  binding signal: 1.08 fold enrichment (6-mer frequency, TF over GST control)
ELF1
  binding signal: 1.06 fold enrichment (6-mer frequency, TF over GST control)
EHF
  binding signal: 1.14 fold enrichment (6-mer frequency, TF over GST control)
SPI1
  binding signal: 1.16 fold enrichment (6-mer frequency, TF over GST control)
SPIB
  binding signal: 1.01 fold enrichment (6-mer frequency, TF over GST control)
ELK3
  binding signal: 1.01 fold enrichment (6-mer frequency, TF over GST control)
ETV5
  binding signal: 1.06 fold enrichment (6-mer frequency, TF over GST control)
SPIC
  binding signal: 1.11 fold enrichment (6-mer frequency, TF over GST control)
ELF4
  binding signal: 1.07 fold enrichment (6-mer frequency, TF over GST control)
ETV1
  binding signal: 1.02 fold enrichment (6-mer frequency, TF over GST control)
ETS2
  binding signal: 1.09 fold enrichment (6-mer frequency, TF over GST control)
SPDEF
  binding signal: 1.05 fold enrichment (6-mer frequency, TF over GST control)
ETV3
  binding signal: 1.07 fold enrichment (6-mer frequency, TF over GST control)
ETV6
  binding signal: 1.01 fold enrichment (6-mer frequency, TF over GST control)
